Shown are actives, neighbours in structure and some others; about 11% of the full set was active somewhere.
IMPase Li inh = membrane-permeable IMPase blocker, potentiated with lithium | CHO-M1 cells, IP1 TR-FRET (IP-One), carbachol + lithium | Potency, µM (top dose mostly 59.4 µM), for the others: top-dose activity, negative = IMPase inhibition, most hits filed as inhibitors | 210,000 compounds, 0.35% hits;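 note: IP1 builds up when IMPase is blocked and the TR-FRET signal falls; potency is the fitted concentration of half-maximal effect; plate controls were basal vehicle for no effect and high inhibitor control for full effect; nearly all actives have a fitted effect of over 50% in size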
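Concentration–response in CHO-M1 cells, lithium-potentiated; 30 min at 37C. IP1 detected by competitive TR-FRET after 10 min lysis at RT. Hill-fitted AC50.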
IMPase cell inh = cell-permeable inhibitors of inositol monophosphatase (IMPase); P97697; CHO-M1 cells, IP1 accumulation, HTRF TR-FRET ratio; inhibition (IP1 accumulation), % at 46.1 µM; 120,000 tested, under 10 active; AID 901; active = well fitted curve in the direction sought with a large enough effect in the signal ratio, not every such curve was filed as active; inconclusive = small, poorly fitted or top-dose-only effect, or a change in a side signal; inactive = no such curve, though single readings can be large or run the other way; the % refers to the signal ratio;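 note: cells stimulated with carbachol in lithium chloride buffer; plate controls were DMSO basal wells for no effect and reference inhibitor wells for full effect; higher means more IMPase inhibition seen as more IP1 and lower FRET ratio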
Target sequence (P97697 whole entry, looked up): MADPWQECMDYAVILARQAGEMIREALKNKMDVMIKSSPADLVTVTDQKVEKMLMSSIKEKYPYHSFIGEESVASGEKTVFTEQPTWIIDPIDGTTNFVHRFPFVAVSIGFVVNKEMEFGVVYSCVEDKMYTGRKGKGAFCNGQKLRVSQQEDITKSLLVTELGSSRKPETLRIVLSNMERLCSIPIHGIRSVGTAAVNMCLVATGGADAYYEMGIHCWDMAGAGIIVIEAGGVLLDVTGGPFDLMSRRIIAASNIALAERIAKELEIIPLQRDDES
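CHO-M1 cells (CHO stably expressing M1 receptor), compound up to 46 uM final, stimulated with carbachol (50 uM as added) in buffer with 50mM LiCl, pH 7.4, 30 min at 37C. Cytosolic IP1 read by TR-FRET; AC50 from Hill fits.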
ALDH1A1 inh = ALDH1A1 (human) enzyme inhibition | Purified ALDH1A1, NADH fluorescence, propionaldehyde substrate | Potency, µM (series often up to 75.3 µM), without a hit: at the highest dose activity, negative = inhibition, actives largely listed as inhibitors | 220,000 compounds, 7.3% hits | AID 1030; active = well fitted inhibition curve with a large enough effect, not every such curve was filed as active; inconclusive = small, poorly fitted or top-dose-only effect, or another doubt; inactive = no such curve, though single readings can be large or run the other way;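 note: potency is the fitted concentration of half-maximal effect; plate controls were no enzyme wells and a reference inhibitor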
Target sequence (P00352 whole entry, looked up): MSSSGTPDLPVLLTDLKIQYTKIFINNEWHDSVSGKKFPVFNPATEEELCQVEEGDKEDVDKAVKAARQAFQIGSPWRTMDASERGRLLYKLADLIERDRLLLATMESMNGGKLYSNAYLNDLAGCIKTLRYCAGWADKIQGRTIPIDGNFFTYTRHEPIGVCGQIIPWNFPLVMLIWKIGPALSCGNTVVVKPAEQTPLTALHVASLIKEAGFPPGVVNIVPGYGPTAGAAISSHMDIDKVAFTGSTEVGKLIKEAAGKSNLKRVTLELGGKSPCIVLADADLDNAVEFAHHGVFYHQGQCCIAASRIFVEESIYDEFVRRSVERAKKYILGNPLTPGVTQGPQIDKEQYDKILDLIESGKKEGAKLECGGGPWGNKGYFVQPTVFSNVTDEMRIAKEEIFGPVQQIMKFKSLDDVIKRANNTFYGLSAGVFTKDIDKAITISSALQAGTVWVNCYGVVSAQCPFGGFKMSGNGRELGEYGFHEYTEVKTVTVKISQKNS
PNC inhibitor = inhibitors of perinucleolar compartment assembly | PC3M PTB-GFP, PNC prevalence imaging, 16 h; active compounds read low | activity change (PNC), negative = inhibition, % at 10 µM | 140,000 compounds, 3.1% hits | AID 2417;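 active = readout at or below -70, meaning at least 70% loss of cells showing the perinucleolar compartment, a nuclear body marking cancer cells; inconclusive = readout between -30 and a set limit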;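 note: plate controls were DMSO wells for no effect and camptothecin positive control wells for full effect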
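Compounds are pinned in duplicate onto adhered PC3M cells stably expressing GFP-tagged PTB and incubated 16 h at 37 C. Cells are then fixed, nuclei stained with Hoechst, and PNC-positive cells counted.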
HPGD block = HPGD (human) dehydrogenase inhibition | P15428 | purified HPGD, NADH fluorescence kinetic, PGE2 substrate | Potency, µM, inactives show at the highest dose activity change, negative = inhibition, most hits filed as inhibitors | 150,000 compounds, 4.3% hits | AID 894; active = well fitted inhibition curve with a large enough effect, not every such curve was filed as active; inconclusive = small, poorly fitted or top-dose-only effect, or another doubt; inactive = no such curve, though single readings can be large or run the other way; note: potency is the fitted concentration of half-maximal effect
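NADH formation kinetics: reaction with 30 uM PGE2 and 1 mM NAD+ (final), 20 nM enzyme, Tris-HCl pH 8 with Tween 20, after 15 min compound preincubation at room temperature. Fluorescence change, last versus first of five reads.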
NPSR antag = antagonists of human neuropeptide S receptor cAMP signaling; Potency, µM (top dose mostly 38.3 µM), for the others: at the highest dose activity change, negative = inhibition, hits mostly inhibitors; 220,000 compounds, 1% hits; CHO-NPSR cells, cAMP TR-FRET, antagonist mode; note: potency is the fitted concentration of half-maximal effect; nearly all actives have a fitted effect of over 50% in size
* = called active by the depositor; u = inconclusive; x = no result shown; [ ] = another dose, or the depositor's remark. Unless noted, calls come from the whole dose curve; as a rule, active = well fitted curve in the direction sought with a large enough effect; inconclusive = small, poorly fitted or top-dose-only effect, or another doubt; inactive = no such curve, though single readings can be large; an effect the other way counts as inactive or inconclusive. Unless noted, % is set by controls: 0 for no effect and ±100 for the full control effect.

SMILES	IMPase Li inh	IMPase cell inh	ALDH1A1 inh	PNC inhibitor	HPGD block	NPSR antag
CC1(C)OC(=O)C(=Cc2ccc(-c3ccc(Cl)c(C(=O)O)c3)o2)C(=O)O1	-8%	x	u	x	x	-8%
CCCCN1C(=O)Nc2ccccc2S1=O (configuration not stated)	-2%	x	-7%	-87*	16µM*	7%
O=C(Nc1cccnc1)/C(N=Nc1cccnc1)=C(\O)c1ccccc1	19%	-1	1.4µM*	-29	-26%	11%
CC(C)NC(=O)COC(=O)/C=C/c1ccc(F)cc1	-1%	x	0%	-25	-10%	14%
CCOC(=O)CCc1c(C)nc(SCC(=O)O)c(C#N)c1C	-8%[38.3 µM]	-3	25µM*	-14	-22%	-11%[46.1 µM]
O=c1cnc2cncnc2n1Cc1ccccc1	2%	x	4µM*	x	x	x
CCN(CC)S(=O)(=O)c1ccc2c(c1)nc(SC(C)C(N)=O)n2-c1ccc(OC)cc1 (configuration not stated)	45%[38.3 µM]	3	16µM*	u	-26%	u
C/C(=N/NC(N)=S)c1cc2ccc(O)cc2oc1=O	x	x	u	x	x	-8%
CC(C)(C)c1ccc(OCC(=O)N/N=C/C2CC=CCC2)cc1 (configuration not stated)	3%	x	32µM*	x	x	-6%
O=C(CCCCCN1C(=O)c2ccccc2C1=O)NC1CCCC1	-1%[38.3 µM]	2	u	-1	4.5µM*	-4%[7.67 µM]
O=c1[nH]c(CSc2ncc(C(F)(F)F)cc2Cl)nc2cc(C(F)(F)F)ccc12	x	x	x	x	x	-22%
Fc1ccc(Cn2c(-c3cscn3)nc3ccccc32)c(Cl)c1	22%[38.3 µM]	-3	-2%	16	-11%	-21%[46.1 µM]
CCOCc1nnc(NC(=O)CSCc2ccccc2)s1	2%[38.3 µM]	2	u	-18	-3%	5%[46.1 µM]
C/C(=N\NC(=O)Cn1c(C)nc2ccccc21)c1cccs1	5%	x	3%	44	-4%	34%
O=C(Nc1ccc2c(c1)OCO2)N1CCN(C(=O)C2CCCO2)CC1 (configuration not stated)	-1%	9	-1%	-100*	-12%	15%[46.1 µM]
CC1=C(C)NC(=S)SC1	-5%[38.3 µM]	6	22µM*	46	u	-5%[46.1 µM]
COC(=O)c1cc(NC(=O)CN(c2ccc(OC)cc2)S(=O)(=O)c2ccc(F)cc2)ccc1Cl	15%	-1	12%	-119*	-6%	-21%
O=C(CSc1nnc(-c2ccncc2)n1Cc1ccccc1)Nc1nccs1	-13%[38.3 µM]	1	1%	85	-14%	-2%[46.1 µM]
COC(=O)Nc1snnc1C	-9%[38.3 µM]	-4	1%	-19	-7%	-3%[46.1 µM]
CCCCOC(=O)Nc1nnc(C(C)C)s1	-8%	x	-5%	x	x	35%
Nc1ccc(C(=O)N/N=C\C=C\c2cccc([N+](=O)[O-])c2)cc1	-6%	x	u	x	x	-29%
CC(=O)Nc1ccc(-c2cc(-c3ccc(NC(C)=O)cc3)nc(-c3ccccc3)n2)cc1	32µM*	3	u	19	u	2%[46.1 µM]
O=C(CCNc1ccc(F)cc1)c1cc2ccccc2o1	3%	x	0.1µM*	x	x	8%
Cc1ccc2nc(Nc3ccccc3)c(/C=N/O)c(=O)n2c1	13%	-1	7%	-100*	11µM*	-11%[46.1 µM]
COc1ccccc1-n1c(SCC(=O)Nc2cccc3ccccc23)nc(O)cc1=O	38%[38.3 µM]	-6	u	79	-16%	-7%[46.1 µM]
SMILES	IMPase Li inh	IMPase cell inh	ALDH1A1 inh	PNC inhibitor	HPGD block	NPSR antag
COc1cc(C2c3sc(=O)[nH]c3SC3C4CCC(C4)C23)ccc1O (configuration not stated)	9%[38.3 µM]	10	u	115	-4%	-19%[46.1 µM]
Cc1c(C(=O)N2CCCCC2)sc(N)c1C#N	-15%[38.3 µM]	0	u	-19	13µM*	-6%[46.1 µM]
COc1ccc(CC(NC(C)=O)C(=O)NC2CCN(c3nc(C)cc(C)c3C#N)CC2)cc1OC (configuration not stated)	1%	x	u	x	x	4%
CCOCCCNC(=S)Nc1ccc(S(N)(=O)=O)cc1	2%	x	5%	12	14µM*	17%
COC(=O)[C@@]1(Cc2ccccc2)[C@H]2c3cc(C(=O)N4CCCC4)n(CCN4CNCC4=O)c3C[C@H]2CN1C(=O)c1ccccc1	-9%	x	-4%	x	-1%	x
O=C(NC1CC1)c1cccc(Nc2ccc(-c3ccc4c(c3)OCCO4)nn2)c1	21%[38.3 µM]	3	u	6	28µM*	u
Cc1cc(C(=O)N2CCCCCC2)cs1	28%[38.3 µM]	11[1.84 µM]	-5%	-124*	0.45µM*	-2%[46.1 µM]
Cc1ccccc1CSCC(Nc1ccc(C(=O)O)cc1[N+](=O)[O-])C(=O)O (configuration not stated)	33%[38.3 µM]	1	16µM*	u	-9%	-3%[46.1 µM]
COc1ccc(C)cc1NC(=O)CN(c1ccc(C)cc1)S(C)(=O)=O	-2%	x	-1%	x	x	-1%
CCC1(CC)NC(=O)N(CC(=O)Nc2ccc(S(=O)(=O)N3CCOCC3)cc2)C1=O	12%	x	u	x	x	18%
CC(C)CC(=O)N[C@H](C(=O)N[C@H](C(=O)N[C@@H](CC(C)C)[C@@H](O)CC(=O)N[C@@H](C)C(=O)N[C@@H](CC(C)C)[C@@H](O)CC(=O)O)C(C)C)C(C)C	-1%	x	2%	33	-1%	-7%
Cc1cccc(C)c1NC(=O)CSc1nnnn1-c1ccc(C(=O)O)cc1	-5%[38.3 µM]	5	2%	-2	-27%	u
CCOc1ccc(OCCCCOc2ccccc2C(C)=O)cc1	5%	x	3%	82	-20%	-18%
O=C(c1ccco1)N1CCN(c2nc3ccccc3n3nnnc23)CC1	4%	6	u	u	-28%	-10%[46.1 µM]
CCCCNC(=O)N(O)C1N(/N=C/c2cccnc2)C(=S)SC1(C)C (configuration not stated)	x	x	x	x	x	27%
Cc1cc(/C=c2/sc3nc4ccccc4n3c2=O)c(C)n1-c1ccccn1	17%[38.3 µM]	7	13µM*	-8	-11%	u
CC1CCc2c(sc3nc(SCC(=O)NCc4ccco4)nc(N)c23)C1 (configuration not stated)	-2%[38.3 µM]	8	5%	-10	14µM*	-14%[46.1 µM]
CCOCCCNC(=O)C(NC(=O)c1ccc2c(c1)OCO2)c1ccccc1 (configuration not stated)	1%	x	-4%	x	x	7%
Cc1ccc(-n2c(C)cc(/C=N/NC(=O)c3ccncc3)c2C)c(C)c1	7%[38.3 µM]	3	13µM*	-21	-15%	26%[46.1 µM]
CC(C(=O)Nc1ccccc1-c1ccccc1)N1CCN(C(=O)c2ccccc2)CC1 (configuration not stated)	x	x	13µM*	x	x	30%
O=C(NCc1cccs1)c1ccc2c(c1)OCCO2	-5%[38.3 µM]	u	4%	u	25µM*	-2%[46.1 µM]
COc1cc(NC(=O)c2cccc(COCC(F)(F)C(F)F)c2)cc(OC)c1OC	4%	3	12%	-100*	-4%	13%
Cc1ccc2cccc(SCC(=O)N3CCOCC3)c2n1	13%[38.3 µM]	40	u	-3	u	-5%[46.1 µM]
COc1ccc(CCNc2oc(COc3ccccc3F)nc2C#N)cc1OC	-2%[38.3 µM]	u	u	16	-10%	-12%[46.1 µM]

From PubChem
